Assay [1] concerns the target Voltage-gated inwardly rectifying potassium channel KCNH2 (Homo sapiens) (UniProt Q12809). The assay can be described thus: qHTS Assay for Small Molecule Inhibitors of the Human hERG Channel Activity (AID 588834).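 Note: U2OS cells transduced with hERG by BacMam; top concentration of the series differs between compounds; lower thallium flux fluorescence means stronger hERG block; nearly all actives have a fitted effect of over 50% in size.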 The gist of the method:
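Cells were infected with hERG-BacMam virus for 4 hrs at room temperature, grown overnight, then seeded at 2000/well. After dye loading and roughly 10 min compound treatment, thallium influx was triggered and fluorescence recorded.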

For assay [2], the target named is Luciferin 4-monooxygenase (Photinus pyralis) (UniProt P08659). Kind of assay: Biochemical firefly luciferase enzyme assay for NPC (AID 624030).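 Note: purified P. pyralis luciferase at 10 nM with luciferin and ATP substrate; series mostly up to about 59 µM; nearly all actives have a fitted effect of over 70% in size.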 A digest of the protocol:
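Purified P. pyralis luciferase at 10 nM in 50 mM Tris Acetate (final), luminescence read within 5 minutes of enzyme addition to compounds. Activity normalised to PTC124 versus DMSO; concentration-response curves classed by r2, magnitude and activity.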

Inconclusive results are not listed. Where a call stands in place of a potency, no number is given. Activity calls are given as the source filed them. Calls come from the whole dose curve; as a rule, active = well fitted inhibition curve with a large enough effect; inconclusive = small, poorly fitted or top-dose-only effect; inactive = flat fitted curve, though single readings scatter.

The values that follow come from PubChem BioAssay (NCATS).

Sequence of Luciferin 4-monooxygenase (Photinus pyralis) (P08659 whole entry, looked up): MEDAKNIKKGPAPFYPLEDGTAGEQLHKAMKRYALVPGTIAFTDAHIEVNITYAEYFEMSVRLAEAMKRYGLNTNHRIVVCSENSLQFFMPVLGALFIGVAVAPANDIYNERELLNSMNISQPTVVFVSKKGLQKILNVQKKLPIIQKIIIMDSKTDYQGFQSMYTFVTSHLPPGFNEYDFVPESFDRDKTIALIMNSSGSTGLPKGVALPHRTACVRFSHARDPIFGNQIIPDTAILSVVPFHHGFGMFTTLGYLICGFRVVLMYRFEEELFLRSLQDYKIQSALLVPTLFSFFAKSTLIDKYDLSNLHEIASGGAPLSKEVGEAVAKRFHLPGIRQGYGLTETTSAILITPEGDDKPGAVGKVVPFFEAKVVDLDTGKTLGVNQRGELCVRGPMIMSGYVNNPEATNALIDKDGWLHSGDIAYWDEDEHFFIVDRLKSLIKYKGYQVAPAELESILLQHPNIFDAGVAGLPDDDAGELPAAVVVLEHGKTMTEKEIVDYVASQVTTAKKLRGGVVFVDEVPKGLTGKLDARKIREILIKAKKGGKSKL
Sequence of Voltage-gated inwardly rectifying potassium channel KCNH2 (Homo sapiens) (Q12809 whole entry, looked up): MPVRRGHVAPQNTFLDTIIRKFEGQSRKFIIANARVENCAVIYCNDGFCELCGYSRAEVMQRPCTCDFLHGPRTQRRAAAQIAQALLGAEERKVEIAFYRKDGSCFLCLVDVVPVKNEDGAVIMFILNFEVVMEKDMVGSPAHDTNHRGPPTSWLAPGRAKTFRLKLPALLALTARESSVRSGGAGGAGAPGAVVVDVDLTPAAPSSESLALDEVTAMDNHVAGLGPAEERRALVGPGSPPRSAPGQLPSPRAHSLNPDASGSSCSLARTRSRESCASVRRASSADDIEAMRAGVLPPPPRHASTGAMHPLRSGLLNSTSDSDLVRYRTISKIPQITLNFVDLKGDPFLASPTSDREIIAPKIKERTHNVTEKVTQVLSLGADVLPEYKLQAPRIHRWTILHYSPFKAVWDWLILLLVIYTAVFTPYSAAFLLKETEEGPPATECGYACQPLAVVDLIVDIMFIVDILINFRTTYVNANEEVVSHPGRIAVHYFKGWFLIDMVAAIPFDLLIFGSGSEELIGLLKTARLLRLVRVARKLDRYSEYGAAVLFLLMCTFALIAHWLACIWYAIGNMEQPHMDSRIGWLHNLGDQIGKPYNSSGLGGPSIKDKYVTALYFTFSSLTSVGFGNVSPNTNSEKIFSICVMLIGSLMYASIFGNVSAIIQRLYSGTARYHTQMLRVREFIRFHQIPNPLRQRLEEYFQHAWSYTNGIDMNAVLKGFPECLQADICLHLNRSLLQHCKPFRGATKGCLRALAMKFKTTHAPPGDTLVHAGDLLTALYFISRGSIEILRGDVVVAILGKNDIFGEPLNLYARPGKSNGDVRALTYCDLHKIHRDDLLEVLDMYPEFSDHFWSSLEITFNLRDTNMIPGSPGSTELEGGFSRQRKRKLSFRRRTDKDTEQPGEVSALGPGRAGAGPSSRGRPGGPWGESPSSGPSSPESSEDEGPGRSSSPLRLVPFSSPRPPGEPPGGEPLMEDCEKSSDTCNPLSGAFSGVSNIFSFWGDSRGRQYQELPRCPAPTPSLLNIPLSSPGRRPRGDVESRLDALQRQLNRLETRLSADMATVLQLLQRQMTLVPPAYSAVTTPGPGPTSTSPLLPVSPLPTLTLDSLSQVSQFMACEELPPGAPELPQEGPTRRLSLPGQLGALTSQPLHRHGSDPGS

As to `CCCCCCCCCCOc1cc2c(=O)c(C(=O)OCC)c[nH]c2cc1OCC`, the Potency entry in assay [1] and in assay [2] was “inactive” throughout.

With `COc1ccccc1Oc1c(NS(=O)(=O)c2ccc(C(C)(C)C)cc2)nc(-c2ncccn2)nc1OCCO`, the Potency result in assay [1] and in assay [2] was “inactive” each time.

As to `C[N+](C)(C)CC[N+]1(C)Cc2c(Cl)c(Cl)c(Cl)c(Cl)c2C1`, the Potency entry in assay [1] and in assay [2] was “inactive” each time.

`O=C(O)c1ccccc1OP(=O)(O)O`: the Potency result in assay [1] and in assay [2] was “inactive” each time.

In the case of `c1ccc2[nH]ccc2c1`, the Potency result in assay [1] and in assay [2] was “inactive” throughout.

As for `OCC(O)CS` (stereo not given), the Potency result in assay [1] and in assay [2] was “inactive” in each case.

With `CC(N)CCCC(C)(C)O` (stereo not given), the Potency result in assay [1] and in assay [2] was “inactive” each time.

As to `NS(=O)(=O)c1ccc(C(=O)O)cc1`, the Potency result in assay [1] and in assay [2] was “inactive” each time.

For the molecule `CCc1cccc(CC)c1NC(=O)CN(CC(=O)O)CC(=O)O`, the Potency entry in assay [1] and in assay [2] was “inactive” each time.

As for `CN1C(C)(C)CCCC1(C)C`, the Potency entry in assay [1] and in assay [2] was “inactive” in each case.

Consider `Nc1ncnc(Nc2ccccc2)n1`, for which the Potency result in assay [1] and in assay [2] was “inactive” in each case.

For `CCN(CC)S(=O)(=O)c1ccc(C(=O)O)cc1`, the Potency entry in assay [1] and in assay [2] was “inactive” throughout.

With `CC(C(=O)O)c1ccc2c(c1)Cc1cccnc1O2` (stereo not given), the Potency result in assay [1] and in assay [2] was “inactive” each time.

For `CC(=O)NCc1c(I)c(NC(C)=O)c(I)c(C(=O)O)c1I`, the Potency entry in assay [1] and in assay [2] was “inactive” throughout.

Turning to `O=c1[nH]c(=O)c2ccccc2o1`, the Potency entry in assay [1] and in assay [2] was “inactive” throughout.

Consider `C[C@H]1COc2c(C3(N)CC3)c(F)cc3c(=O)c(C(=O)O)cn1c23`, for which the Potency result in assay [1] and in assay [2] was “inactive” in each case.

For the molecule `CCOC(N)=O`, the Potency entry in assay [1] and in assay [2] was “inactive” each time.

Turning to `NC(=O)CC[C@@H](N)C(=O)O`, the Potency entry in assay [1] and in assay [2] was “inactive” throughout.

Turning to `CN(C(=O)c1c(O)c2ccccc2n(C)c1=O)c1ccccc1`, the Potency result in assay [1] and in assay [2] was “inactive” each time.

For the molecule `CCN(CC)CCc1nc(-c2ccccc2)no1`, the Potency result in assay [1] and in assay [2] was “inactive” throughout.

For `Nc1ccncc1N`, the Potency entry in assay [1] and in assay [2] was “inactive” in each case.

As for `Cc1ncc(CO)c(CN)c1O`, the Potency result in assay [1] and in assay [2] was “inactive” in each case.

With `CC(=O)Oc1cccc(O)c1`, the Potency result in assay [1] and in assay [2] was “inactive” each time.

For the molecule `Cc1cc(C)c(NC(=O)CN(CC(=O)O)CC(=O)O)c(C)c1Br`, the Potency result in assay [1] and in assay [2] was “inactive” each time.

As for `CCN1CC(CCN2CCOCC2)C(c2ccccc2)(c2ccccc2)C1=O` (stereo not given), the Potency entry in assay [1] and in assay [2] was “inactive” in each case.

For `CC(O)CCCCn1c(=O)c2c(ncn2C)n(C)c1=O` (stereo not given), the Potency result in assay [1] and in assay [2] was “inactive” in each case.

With `CNCc1ccccc1`, the Potency result in assay [1] and in assay [2] was “inactive” throughout.

Consider `COc1cc(O)cc(O)c1`, for which the Potency result in assay [1] and in assay [2] was “inactive” each time.

Turning to `Cc1cc(-n2nc3ccc(Cl)cc3n2)c(O)c(C(C)(C)C)c1`, the Potency entry in assay [1] and in assay [2] was “inactive” throughout.

For the molecule `Cc1ccc(S(=O)(=O)NC(=O)NC2CCCCC2)cc1`, the Potency entry in assay [1] and in assay [2] was “inactive” in each case.

For the molecule `CN(C/C=C/C#CC(C)(C)C)Cc1cccc2ccccc12`, the Potency entry in assay [2] is “inactive”.

In the case of `CCOC(=O)[C@H](CCc1ccccc1)N[C@@H](C)C(=O)N1CCC[C@H]1C(=O)O`, the Potency result in assay [1] and in assay [2] was “inactive” throughout.

Consider `CC(=O)N(CC(O)CO)c1c(I)c(C(=O)NCC(O)CO)c(I)c(C(=O)NCC(O)CO)c1I` (stereo not given), for which the Potency entry in assay [1] and in assay [2] was “inactive” in each case.

With `C[C@@H](N)C(=O)O`, the Potency entry in assay [1] and in assay [2] was “inactive” each time.

Consider `COc1ccc(NS(=O)(=O)c2ccc(N)cc2)nn1`, for which the Potency entry in assay [1] and in assay [2] was “inactive” throughout.

Regarding `CN/C(=C\[N+](=O)[O-])NCCSCc1csc(CN(C)C)n1`, the Potency result in assay [2] is “inactive”.
